Compounds with a hit are over-represented: about 3.4% of the library has one in this group of screens.
PP5 inh: PP5 phosphatase inhibitors, primary screen, biochemical, fluorescence; Serine/threonine-protein phosphatase 5 (Homo sapiens), P53041; purified PP5c, OMFP substrate fluorescence; inhibition, % at 6.7 µM; 320,000 tested, 0.18% active;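 active = inhibition above the campaign's mean inhibition across all tested compounds plus 3 SD, cut at about 9.5% in these data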
PAFAH2 FP inh: PAFAH2 enzyme inhibitors, primary screen, biochemical, fluorescence polarization, human; recombinant PAFAH2, FP-rhodamine activity probe; AID 492956, 2010; inhibition, % at 3.39 µM; 340,000 tested, 0.99% active; Platelet-activating factor acetylhydrolase 2, cytoplasmic (Homo sapiens), Q99487;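 active = inhibition above the mean over all tested compounds plus 3 SD, cut at about 30% in these data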;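 note: inhibitors block probe labeling of enzyme so polarization drops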
PAFAH1B2 FP inh: PAFAH1B2 enzyme inhibitors, primary screen, biochemical, fluorescence polarization, human; 340,000 tested, 1.2% active; recombinant PAFAH1B2, FP-rhodamine activity probe; inhibition, % at 3.39 µM; AID 492953, 2010; Platelet-activating factor acetylhydrolase IB subunit alpha2 (Homo sapiens), P68402;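 active = inhibition above the mean of all tested compounds plus 3 SD, cut at about 24% in these data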
Target sequence (P68402 whole entry, looked up): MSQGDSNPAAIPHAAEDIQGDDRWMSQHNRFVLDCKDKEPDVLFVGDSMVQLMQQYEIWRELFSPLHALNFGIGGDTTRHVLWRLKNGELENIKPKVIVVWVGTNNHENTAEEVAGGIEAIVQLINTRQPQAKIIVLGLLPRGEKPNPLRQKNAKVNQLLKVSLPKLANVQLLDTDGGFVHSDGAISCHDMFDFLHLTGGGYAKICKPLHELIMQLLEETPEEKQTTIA
pPAFAH FP inh: pPAFAH enzyme inhibitors, primary screen, biochemical, fluorescence polarization, human | recombinant pPAFAH, FP-rhodamine probe fluorescence polarization | inhibition, % at 3.39 µM | 330,000 tested, 1.5% active | AID 463082, 2010;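 active = inhibition above the mean inhibition across the screen plus 3 SD, cut at about 25% in these data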;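 note: inhibitors block binding of the rhodamine activity-based probe so polarization drops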
PAFAH1B3 inh: PAFAH1B3 enzyme inhibitors, primary screen, biochemical, fluorescence polarization, human. recombinant PAFAH1B3, FP-rhodamine probe. inhibition, % at 3.39 µM. Platelet-activating factor acetylhydrolase IB subunit alpha1 (Homo sapiens), Q15102. AID 492972, 2010. 340,000 tested, 0.28% active;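 active = inhibition above the screen-wide average of all tested compounds plus 3 SD, cut at about 25% in these data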
Target sequence (Q15102 whole entry, looked up): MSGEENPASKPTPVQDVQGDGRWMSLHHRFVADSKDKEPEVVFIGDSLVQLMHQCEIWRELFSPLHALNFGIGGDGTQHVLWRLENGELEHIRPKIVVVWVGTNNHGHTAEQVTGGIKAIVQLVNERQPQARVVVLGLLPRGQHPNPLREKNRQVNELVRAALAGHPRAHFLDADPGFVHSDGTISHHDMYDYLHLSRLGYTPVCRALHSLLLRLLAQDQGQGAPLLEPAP
PP1 inh: PP1-alpha phosphatase inhibitors, primary screen, counter-screen for PP5 inhibitor project, biochemical, fluorescence, OMFP substrate, single point. Serine/threonine-protein phosphatase PP1-alpha catalytic subunit (Homo sapiens), P62136. purified PP1alpha. inhibition, % at 6.7 µM. 320,000 tested, 0.9% active. AID 2235, 2010;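 active = inhibition above the mean inhibition of all tested compounds plus 3 SD, computed separately for each screening campaign, cut at about 15% in these data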
Of the large screens only hits and unclear results are named; the others gave an inactive call.

O=C(O/N=C/c1ccc(Cl)cc1)C1CCCCC1	PAFAH2 FP inh 76.6, PAFAH1B2 FP inh 93.8
CCn1c(=N)n(CC(O)c2ccco2)c2ccccc21 (configuration not stated)	none
CCCCOc1ccc(C2OC34CCCCC3C(C#N)(C#N)C2(C#N)C(=N)O4)cc1 (configuration not stated)	PAFAH2 FP inh 42.4, PAFAH1B2 FP inh 38.5, PAFAH1B3 inh 56.5
O=C(Nc1ccc(F)cc1F)c1ccc2c(c1)OCCO2	none
O=C1NC(=Nc2cccc(O)c2)S/C1=C\c1cccc([N+](=O)[O-])c1	PP1 inh 17
Cc1ccc(NS(=O)(=O)c2ccc(NC(=O)c3ccccc3C(=O)O)cc2)c(C)c1	pPAFAH FP inh 34
CO[C@H]1C=CO[C@@]2(C)Oc3c(C)c(O)c4c(O)c(c(C=NN5CCN(C)CC5)c(O)c4c3C2=O)NC(=O)C(C)=CC=C[C@H](C)[C@H](O)[C@@H](C)[C@@H](O)[C@@H](C)[C@H](OC(C)=O)[C@@H]1C	pPAFAH FP inh 31
Cc1cc(=O)[nH]c(SCC(=O)C23CC4CC(CC(C4)C2)C3)c1C#N	PAFAH2 FP inh 49, PAFAH1B2 FP inh 63
O=C(NN=C1CCCC1)c1cc(Br)ccc1O	pPAFAH FP inh 30
O=c1c2ccccc2sc2ccccc12	none (no result: PP5 inh, pPAFAH FP inh, PP1 inh)
COc1cccc(/C=N/NC(=O)c2c(-c3ccccc3)noc2C)c1O	none
Nc1nc2nc(SCC(=O)N3CCCc4ccccc43)[nH]c2c(=O)[nH]1	PP1 inh 15 (no result: PAFAH2 FP inh, PAFAH1B2 FP inh, PAFAH1B3 inh)
COc1ccccc1CNC(=O)/C=C/c1ccc(S(=O)(=O)NCc2ccco2)cc1	pPAFAH FP inh 25
O=C(c1ccc2c(=O)n3c(nc2c1)CCC3)N1CCN(S(=O)(=O)c2ccccc2Br)CC1	none (no result: PP5 inh, pPAFAH FP inh, PP1 inh)
CC(C)OCCCNC(=O)c1ccc(CS(=O)(=O)Cc2ccccc2F)o1	none
O=C(O)c1ccccc1NS(=O)(=O)c1ccc(N/N=C/c2cccc(O)c2O)c([N+](=O)[O-])c1	PAFAH2 FP inh 63, PAFAH1B2 FP inh 44, PAFAH1B3 inh 48 (no result: PP5 inh, pPAFAH FP inh, PP1 inh)
O=C(NCCO)Nc1ccc2nc(-c3ccco3)c(-c3ccco3)nc2c1	pPAFAH FP inh 72.5, PP1 inh 46.9 (no result: PAFAH2 FP inh, PAFAH1B2 FP inh, PAFAH1B3 inh)
CCCCOc1ccc(S(=O)(=O)NC(=O)NCc2ccc(OCCC)cc2)cc1	PAFAH1B2 FP inh 42
COc1cc(CNc2ccc(N3CCCCC3)cc2)ccc1OCC(=O)NC(C)(C)C	none
C=CCOc1c(Br)cc(/C=N/Nc2ccc(C(=O)O)cc2)cc1OCC	pPAFAH FP inh 30
O=C(N/N=C/c1ccc(-c2ccccc2Cl)o1)c1ccccc1	none
Cc1ccc(/C=C/C2=Cc3c(sc(NC(=O)CSc4n[nH]c(N)n4)c3C#N)C(C)(C)C2)o1	pPAFAH FP inh 58, PP1 inh 57 (no result: PAFAH2 FP inh, PAFAH1B2 FP inh, PAFAH1B3 inh)
COc1cc(/C=C/C(=O)OCC(=O)Nc2cccc(F)c2)ccc1O	PAFAH2 FP inh 92.9, pPAFAH FP inh 28.5 (no result: PP5 inh, PP1 inh)
O=C(O)c1ccc(CSCc2ccccc2Cl)o1	PAFAH1B2 FP inh 30
Cc1cccc(NS(=O)(=O)c2cccc(C(=O)NCC3(N4CCOCC4)CCCCC3)c2)c1	none (no result: PP5 inh, pPAFAH FP inh, PP1 inh)
OCCC1CN(Cc2c(F)cccc2Cl)CCN1C1CCCC1 (configuration not stated)	none
CN1CCN(C(=O)c2ccccc2NC(=O)c2cccc(Cl)c2)CC1	none
CC(C)(C)CN1CCC(Oc2cccc(C(=O)N3CCNC(=O)C3(C)C)c2)CC1	none
CC(C)=CCc1c(-c2ccc(O)cc2O)oc2c3c(cc(O)c2c1=O)OC(C)(C)C=C3	none (no result: PAFAH2 FP inh, PAFAH1B2 FP inh, PAFAH1B3 inh)
CN(C(=O)c1cccc(NC(=O)Cc2ccc(NC(=O)C3CCCN(S(=O)(=O)c4cccc([N+](=O)[O-])c4)C3)cc2)c1)C1CCCCC1 (configuration not stated)	none (no result: PP5 inh, pPAFAH FP inh, PP1 inh)
Cc1ccccc1Cc1c(C)nc2c(C(=O)NCc3ccco3)cnn2c1C	pPAFAH FP inh 27.1
CC(=O)c1cccc(OCC(=O)Nc2cccc(C(=O)Nc3c(C)n(C)n(-c4ccccc4)c3=O)c2)c1	none
Cc1nn(-c2ccc(F)cc2)c(Cl)c1/C=C/C(=O)OCC(=O)Nc1ccc(F)cc1F	none
CCN(CC)c1ccc(NC(=O)COC(=O)/C=C/c2nc3ccccc3s2)cc1	PP1 inh 15
CCOP(=O)(OCC)C(NC(=O)Nc1ccc(Cl)c(Cl)c1)C(N)=O (configuration not stated)	PP1 inh 16.8
COc1ccc(NS(=O)(=O)c2cccc(NC(=O)c3ccc(S(=O)(=O)N4CCCCCC4)cc3)c2)cc1	none
O=C(CNC(=S)N(Cc1ccccc1)Cc1ccccc1F)NCCc1ccc(Cl)cc1	none
Nc1[nH]n2c(=O)cc(-c3ccccc3)nc2c1N=Nc1ccc(S(N)(=O)=O)cc1	PP1 inh 16.3
C/C(CC(=O)Nc1ccc(OCc2ccccc2)cc1)=N\NC(=O)C(=O)Nc1ccccc1C	PP1 inh 16
Cc1ccc(S(=O)(=O)N[C@@H](Cc2ccccc2)C(=O)CCl)cc1	PAFAH1B2 FP inh 24
S=C1Cc2ccccc2N1	PAFAH2 FP inh 41, PAFAH1B3 inh 29 (no result: PP5 inh, pPAFAH FP inh, PP1 inh)
Cc1ccc(NS(=O)(=O)c2c(C)nc3sccn3c2=O)cc1C	none
C=CCNC(=O)C1CCN(S(=O)(=O)c2ccc(Br)cc2)CC1	PAFAH1B2 FP inh 33
CSc1cccc(NC(=O)c2nnn(CC(=O)Nc3cc(C)cc(C)c3)c2N)c1	PP1 inh 16
NC(=O)c1ccc(NC(=O)COC(=O)CCSc2ccccc2)cc1	none
COc1ccccc1OCC(=O)NNc1c2ccccc2nc2ccccc12	none
COc1cccc(NC(=O)Nc2nc(SC(C)(C)C)ns2)c1	PP1 inh 17
CC(=O)N(Cc1c(C)nn(-c2ccccc2)c1Cl)c1ccc(Cl)cc1	none
NS(=O)(=O)c1cccc(NC(=O)CN2C(=O)C(=O)N(Cc3ccccc3)C2=O)c1	none (no result: PP5 inh, PP1 inh)
O=C(c1cc(-c2cccc(Br)c2)nc2ccccc12)N1CCCC1	none
O=[N+]([O-])c1ccc(O)c(C=Nc2ccc3oc(Cc4ccc(Cl)cc4)nc3c2)c1	pPAFAH FP inh 46 (no result: PAFAH2 FP inh, PAFAH1B2 FP inh, PAFAH1B3 inh)
CCN(CC)S(=O)(=O)c1ccc(NC(=O)COC(=O)c2ccc(Br)o2)cc1	none
